In PubChem BioAssay AID901 (National Center for Advancing Translational Sciences (NCATS), 2007):
The whole screen tested about 120,000 compounds, of which fewer than 10 were called active. Inconclusive results (about 4%) are left out. Calls come from the whole dose curve; as a rule, active = well fitted curve in the direction sought with a large enough effect in the signal ratio (not every such curve was filed as active); inconclusive = small, poorly fitted or top-dose-only effect, or a change in a side signal; inactive = no such curve, though single readings can be large or run the other way; the % refers to the signal ratio. A selection follows.

Target: Inositol monophosphatase 1 (Rattus norvegicus) (UniProt P97697)
Sequence (P97697 whole entry, looked up): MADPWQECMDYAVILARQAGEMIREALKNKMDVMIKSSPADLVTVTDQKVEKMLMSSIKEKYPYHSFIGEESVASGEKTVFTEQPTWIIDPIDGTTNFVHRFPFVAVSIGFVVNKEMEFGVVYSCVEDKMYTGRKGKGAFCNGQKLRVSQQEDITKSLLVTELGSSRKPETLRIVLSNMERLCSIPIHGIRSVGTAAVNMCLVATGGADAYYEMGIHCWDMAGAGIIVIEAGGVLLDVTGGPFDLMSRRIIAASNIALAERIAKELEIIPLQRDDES
Assay: qHTS Assay for Identifying the Cell-Membrane Permeable IMPase Inhibitors;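 note: plate controls were DMSO basal wells for no effect and reference inhibitor wells for full effect; higher means more IMPase inhibition seen as more IP1 and lower FRET ratio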
Conditions: CHO-M1 cells, HTRF TR-FRET ratio; series mostly up to 46.1 µM; inhibition (IP1 accumulation): at the top concentration
Description: NCGC IMPase Assay Overview
Lithium has been widely used for the treatment of bipolar disorder. But lithium has a narrow therapeutic index and it can cause side effects such as thirst, weight gain, tremor, polyuria and memory problems. Although the mechanism for lithium action in treatment of bipolar disorder is still not fully understood, inhibition of inositol monophosphatase (IMPase) and the subsequent depletion of the inositol pool in living cells have been implicated as the primary therapeutic benefit of lithium therapy. Therefore, a selective IMPase inhibitor with reduced side effects might be a good drug candidate to replace lithium for the treatment of bipolar disorder. Several IMPase inhibitors have been discovered previously. However, they are not suitable for therapeutic use because of their poor cell membrane penetrability or oral bioavailability; the development of new cell-permeable IMPase inhibitors is needed.
IMPase catalyzes the hydrolysis of inositol-1-phosphate (IP1) to release free inositol. Binding of an agonist to a Gq coupled GPCR results in the activation of PLC, which hydrolyzes the PIP2 to form inositol-1,4,5-trisphosphate (IP3) and diacyl glycerol (DAG). While DAG activates protein kinase C (PKC), IP3 triggers the elevation of intracellular free Ca2+. The IP3 is very rapidly inactivated by hydrolysis to IP2, IP1 and then inositol by a series of enzymes including IMPase. Free inositols are used for synthesis of PI and thus start another inositol cycle.
To identify new cell-permeable IMPase inhibitors, we developed a cell-based IMPase assay in which the cytosolic IP1 is measured by a time-resolved fluorescence resonance energy transfer (TR-FRET) assay. In this assay, an IP1 specific antibody is used to detect the labeled IP1 tracer. When the cell lysate contains the elevated IP1 due to the inhibition of IMPase, the TR-FRET between the labeled antibody and IP1 tracer is disrupted resulting in a reduction in the total signal. Since the TR-FRET is used, this cell-based assay is a homogenous assay without cell wash and medium change that is suitable for assay miniaturization and HTS.
NCGC IMPase Assay Protocol Summary
A Chinese hamster ovary (CHO) cell line stably expressing the M1 receptor (CHO-M1) was obtained from ATCC and maintained in F-12 Kaighn's media (Invitrogen, Carlsbad, CA, 21127) supplemented with 10 % FBS, 100 units/ml penicillin, 100 ug/ml streptomycin and 250 ug/ml geneticin at 37C, 5% CO2 in a humidified atmosphere. Before the assay, aliquots of cells were frozen and stored at -135C. The assay was performed in 1536-well format. Data are reported for both the ratio of the two emission wavelengths, and also for the component 'donor' channel, Em2=620. […] AC50 values were determined from concentration-response data modeled with the standard Hill equation.
IMPase 1536-well assay protocol:
(1) Plate 4 ul/well (2000 cells) of cell suspension from frozen CHO-M1 Cells in white, tissue culture treated 1536-well plates that are cultured at 37C, 5 % CO2 for 16 to 30 hours.
(2) Add 23 nl/well of compound in DMSO solution. The final titration for each compound was between 0.6 nM and 46 uM.
(3) Add 1 ul of carbachol (50 uM in stimulation buffer containing10mM HEPES, 1mM CaCl2, 0.5 mM MgCl2, 4.2 mM KCl, 146 mM NaCl, 5.5 mM glucose, 50mM LiCl, pH 7.4.
(4) Incubation at 37C, 5 % CO2 for 30 min.
(5) Add 1 ul/well of d2-conjugated IP1 (d2-IP1) and 1 ul/well of Eu+ cryptate conjugated anti-IP1 antibody (Eu+-Ab) prepared in the cell lysis buffer, both from the IP-One kit (Cisbio, MA).
(6) Incubate at room temperature for 10 minutes.
(7) Detect the assay plate (Ex = 320, Em1 =665 and Em2 620) in a ViewLux plate reader.
inositol monophosphatase, IMPase, IMPase inhibitor, lithium, bipolar disorder, IP-One, HTRF, qHTS, NIH roadmap, NCGC
Note: In the gene ID and protein GI references for this assay, rat IMPase is referenced instead of hampster as hamster accession numbers were not available.

Inhibition (IP1 accumulation), inactive:
CCOc1ccc(S(=O)(=O)N(CC(=O)NCCSCc2ccc(C)cc2)c2ccccc2)cc1 0.0904%
Cc1ccc(C)c(N2CCN(Cc3nnc(-c4ccccc4)o3)CC2)c1 0.756%
COC(=O)Cc1ccc(NC(=S)NCc2ccc(Cl)cc2)cc1 5.56%
CCOc1cccc2c1N[C@@H](c1ccc(C(=O)O)cc1)[C@H]1CC=C[C@@H]21 -3.86%
NC(=S)N/N=C/c1coc2cc(Cl)ccc2c1=O -0.625%
CCc1ccc2oc(-c3ccc(NC(=O)c4cc5ccccc5o4)cc3)nc2c1 -1.73%
CCOc1ccc(C2CC(=O)c3c([nH]c(C(=O)OCc4ccccc4)c3C)C2)cc1 (configuration not stated) 3.71%
Cc1ccc(C)c(NC(=O)C(OC(=O)c2ccc(C)s2)c2ccccc2)c1 (configuration not stated) -14%
CCOc1ccc(NC(=O)c2c(NC(=O)Cc3ccccc3)sc3c2CCC(C)C3)cc1 (configuration not stated) -6.95%
Cc1ccc(NC(=O)C(=O)NCc2ccc(/C=N/NC(=O)c3c(C)nc4cc(C)ccn34)o2)cc1 1.32%
Cc1ccc(C)c(OCC(=O)Nc2sc3c(c2C#N)CCCC3)c1C -2.87%
Cc1nc(SCC(=O)Nc2ccc(C(=O)O)cc2)n[nH]1 -6.55%
CCOC(=O)c1c(NC(=S)NC(=O)/C=C/c2cccs2)sc(C)c1C 14.1%
CCCOC(=O)c1c(NC(=O)c2cc3nc(-c4ccc(OC)cc4)cc(C(F)(F)F)n3n2)sc2c1CCCC2 -5.29%
Cc1cccc(-c2nnc(SCC(=O)N3CCCc4ccccc43)o2)c1 6.23%
CCOC(=O)/C(C#N)=C/c1ccc(N2CCN(Cc3ccccc3)CC2)cc1 -6.85%
CCOc1ccc(S(=O)(=O)Nc2ccc3oc4c(c3c2)CC(C)CC4)cc1 (configuration not stated) -1.93%
Cc1ccc(CSCC(N)C(=O)O)cc1 (configuration not stated) -9.45%
CCC1=Nc2cc(C(=O)NCC(C)c3ccccc3)ccc2Sc2ccc(C)cc21 (configuration not stated) 8.49%
CCOC(=O)c1ccc(NC(=O)c2ncn(-c3ccccc3)n2)cc1 -8.15%
COCCNC(=O)c1ccc(N2CCC3(CC2)OCCO3)c([N+](=O)[O-])c1 -6.33%
O=C(Nc1ccc2oc(-c3ccc(O)c(Br)c3)nc2c1)c1cc2ccccc2o1 0.3%
Cc1c(NS(=O)(=O)c2ccc(NC3CCCC3)c([N+](=O)[O-])c2)c(=O)n(-c2ccccc2)n1C -7.88%
O=C(CCS(=O)(=O)c1cc(Br)cc2c1N(C(=O)C1CC1)CC2)Nc1ccc(Br)cc1F 2.33%
COc1ccc(OC)c(/C=C/C(=O)OCC(=O)Nc2ccc3c(c2)OCCO3)c1 -17.1%
COc1cccc(N=C2SC(C(=O)Nc3cccc(Cl)c3)CC(=O)N2C)c1 (configuration not stated) -10.3%
COc1ccc([N+](=O)[O-])cc1NC(=O)c1ccc(N(Cc2ccccc2C)S(C)(=O)=O)cc1 -3.56%
CC1=C(C(=O)Nc2ccccc2)C(c2ccc(C)cc2)n2nc(SCc3ccccc3C)nc2N1 (configuration not stated) -4.53%
FC(F)(F)c1cc(Nc2nc3ccccc3c3nncn23)ccc1Cl -4.95%
CCCSc1nc2sc3c(c2c(=O)n1-c1cccc(Br)c1)CC(C)(C)OC3 0.0081%
COc1cccc(OCCn2c(-c3ccc(Br)cc3)nc3ccccc3c2=O)c1 -1.33%
CCOC(=O)c1c(N)n(-c2cccc(C)c2C)c2nc3ccccc3nc12 -10.6%
Cc1ccc(NC(=O)c2sc3nc(N)c(C#N)cc3c2N)cc1 -3.07%
Cc1ccc2nc(-c3ccc(C)c(NC(=O)Cc4ccccc4)c3)oc2c1 -12.9%
CN(Cc1ccccc1)C(=O)CCS(=O)(=O)c1cc(Br)cc2c1N(C(=O)C1CC1)CC2 9.46%
COC(=O)c1ccc(OCC(O)CN(CCO)CC(O)Cn2ccc3ccccc32)cc1 (configuration not stated) -1.59%
COc1cccc(C(=O)NC2(C(F)(F)F)C(=O)Nc3c2c(=O)[nH]c(=O)n3-c2ccc(C)cc2)c1 (configuration not stated) 4.19%
COC(=O)c1c(NC(=O)C(C)Oc2ccc(Cl)c(C)c2)sc(C)c1C (configuration not stated) -9.91%
O=C(NCCCN1CCN(c2cccc(Cl)c2)CC1)c1nnc(Cc2ccc(F)cc2Cl)o1 7.93%
CCC(=O)NCc1cc(-c2nn(C)c(=O)c3ccccc23)ccc1OC 0.735%
CCCn1c(C)cc(/C=C(\C#N)C(=O)OCC(=O)Nc2cc(OC)c(OC)c(OC)c2)c1C -0.865%
COc1ccc2nc(SCc3ccccc3)nc(C)c2c1 -5.14%
COc1ccc(-c2cc(C(F)(F)F)nc(SCC(=O)N(C)Cc3ccccc3)n2)cc1OC -2.02%
O=C(COC(=O)c1cc([N+](=O)[O-])ccc1NCc1ccccc1)NC1CCCCC1 1%
CCCn1c(=N)n(CC(O)COc2ccccc2OC)c2ccccc21 (configuration not stated) 1.72%
COc1cccc(-c2nnc(SCC(=O)N3CCC(C)CC3)o2)c1 -8.02%
Cc1cc(C)cc(NC(c2nnc(-c3cccc(F)c3)o2)c2ccc(F)cc2Cl)c1 (configuration not stated) -7.7%
CCn1c2ccccc2c2cc(NC(=O)COc3ccc(C)cc3C)ccc21 3.53%
Cc1cccc(N2CCN(C(=O)c3ccc(Nc4nc5ccccc5n5nnnc45)cc3)CC2)c1C 6.65%
O=C(Nc1ccc(Oc2ccccc2)cc1)C1CCN(S(=O)(=O)c2ccc(Cl)cc2)CC1 -5.92%
CCOC(=O)c1cnc2c(C)cc(Cl)cc2c1NCCc1ccc(OC)c(OC)c1 1.34%
C/C(CC1CC(C)(C)OC1=O)=N/Nc1nc(-c2ccccc2)cs1 (configuration not stated) 12.5%
Cc1ccc(C)c(N2CCN(C(=O)C3CCC(CNS(=O)(=O)c4cccs4)CC3)CC2)c1 (configuration not stated) 7.32%
CCc1nc2nc(C)cc(Nc3ccc(F)c(Cl)c3)n2n1 7.04%
Cn1c(=O)c2c(nc(SCC(=O)Nc3ccc(F)cc3)n2Cc2ccc(Cl)cc2)n(C)c1=O -2.31%
COc1ccc(NC(=O)C2CCCN(S(=O)(=O)c3c(C)[nH]c(=O)[nH]c3=O)C2)c(OC)c1 (configuration not stated) 2.41%
OCC(CO)(CO)NCc1ccc(-c2ccccc2)cc1 -8.01%
CCCCCCCCC(=O)NCCOc1ccccc1 2.86%
Cc1cc(NC(=O)C2CCC(CNS(=O)(=O)c3ccc(Br)s3)CC2)ccc1Br (configuration not stated) 10.5%
C[n+]1ccccc1C1CCCC/C1=N\Nc1ccc([N+](=O)[O-])cc1[N+](=O)[O-] (configuration not stated) 10.4%
CC1=C(C(=O)OCC2CCCCC2)C(c2c(F)cccc2Cl)CC(=O)N1 (configuration not stated) -0.576%
CCN(C(=O)COC(=O)c1cc(NS(=O)(=O)c2ccc(Cl)c([N+](=O)[O-])c2)ccc1O)C1CCCCC1 1.32%
